Our source for the growth values is PubChem BioAssay (NCI).

Among the test systems are HCT-15 colon; HT29 colon; SNB-75 CNS; SNB-19 CNS; U251 CNS; PC-3 prostate; SK-MEL-5 melanoma; UACC-62 melanoma; LOX IMVI melanoma; SK-MEL-28 melanoma.
What all share (experiment): NCI-60 one-dose screen, 48 h (100 = growth as untreated, 0 = no growth, -100 = all killed)
Holding throughout (conditions): 10 µM unless noted

The panel holds about 83,000 compounds, 20% with a hit somewhere; the sample as a whole holds those more often.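 Each cell line was grown in a 96-well plate and treated with one concentration of compound for 48 hours. Values below 10 were considered active.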 A number with no mark means an inactive call. The source made the active and inactive calls.

With `CCCCSc1ncnc2c1ncn2C1CCCCO1` (stereo not given), the growth is 102% in the assay on HCT-15 colon; 109% with HT29 colon; 104% in the assay on SNB-75 CNS; 103% in the assay with SNB-19 CNS; 99.9% in the assay with U251 CNS; 99.5% with PC-3 prostate. Also, the growth in the assay on SK-MEL-5 melanoma was 104%; with UACC-62 melanoma, 99.6%; with LOX IMVI melanoma it was 101%; with SK-MEL-28 melanoma, 119%.
`CN1C(=O)N(C)C2C1NN=c1s/c(=C\c3ccsc3)c(=O)n12` (stereo not given): the growth is 24.7% in the assay on HCT-15 colon; 9.4% (active) with HT29 colon; -7.65% (active) with SNB-75 CNS; 39.6% in the assay with SNB-19 CNS; 30.6% with U251 CNS; 38.5% in the assay on PC-3 prostate. Moreover, the growth in the assay with SK-MEL-5 melanoma was 41.6%; with UACC-62 melanoma, 28.3%; in the assay with LOX IMVI melanoma, 37.7%; in the assay with SK-MEL-28 melanoma it was 67.8%.
Take `CCCCCCCCCCCCC1CCC(=O)O1` (stereo not given): the growth is 91.7% with HCT-15 colon; 90.6% in the assay with HT29 colon; 95% in the assay with SNB-75 CNS; 98.3% with SNB-19 CNS; 101% with U251 CNS; 95.8% with PC-3 prostate. Further, the growth in the assay with SK-MEL-5 melanoma was 99.7%; in the assay with UACC-62 melanoma it was 98.5%; in the assay with LOX IMVI melanoma, 93.5%; in the assay on SK-MEL-28 melanoma, 96.4%.
With `O=C1SCN(Cc2ccccc2)CN1Cc1ccccc1`, the growth in the assay with HCT-15 colon was 98%; in the assay on HT29 colon, 90.4%; in the assay on SNB-75 CNS, 91%; with SNB-19 CNS, 108%; in the assay on U251 CNS, 99.5%; in the assay on PC-3 prostate, 86.3%. For the same compound, the growth with SK-MEL-5 melanoma is 92.8%; in the assay on UACC-62 melanoma it was 89.6%; with LOX IMVI melanoma, 70.2%; with SK-MEL-28 melanoma, 111%.
As to `COc1cc(C2CC(c3cccc(Nc4ccnc5cc(Cl)ccc45)c3)=NN2C=O)cc(OC)c1OC` (stereo not given), the growth with HCT-15 colon is 27.6%; in the assay with HT29 colon, -54.3% (active); in the assay on SNB-75 CNS, -26.9% (active); with SNB-19 CNS, 36.9%; in the assay with U251 CNS it was 21.5%; in the assay on PC-3 prostate it was 16.7%. In addition, the growth is 4.37% (active) in the assay on SK-MEL-5 melanoma, -35% (active) in the assay on UACC-62 melanoma, 19.9% in the assay with LOX IMVI melanoma and 7.27% (active) in the assay on SK-MEL-28 melanoma.
Consider `COc1ccc(C2c3cccn3-c3ccccc3N2C(C)=O)cc1` (stereo not given), for which the growth is 87.7% in the assay with HCT-15 colon; 115% in the assay on HT29 colon; 77.4% in the assay with SNB-75 CNS; 100% in the assay with SNB-19 CNS; 106% with U251 CNS; 78.4% in the assay on PC-3 prostate. The growth is 96.1% in the assay with SK-MEL-5 melanoma, 86.3% in the assay on UACC-62 melanoma, 96.1% with LOX IMVI melanoma and 108% in the assay on SK-MEL-28 melanoma.
As to `C[C@@H]1CC2C3CCC4=CC(=O)C=C[C@]4(C)[C@@]3(Cl)[C@@H](O)C[C@]2(C)[C@@]1(OC(=O)c1ccco1)C(=O)CCl` (stereo not given in full), the growth in the assay on HCT-15 colon was 79.7%; with HT29 colon it was 70.8%; in the assay with SNB-75 CNS, 86.3%; with SNB-19 CNS it was 86%; in the assay on U251 CNS it was 85%; in the assay with PC-3 prostate, 49.9%. Moreover, the growth in the assay with SK-MEL-5 melanoma is 55%; with UACC-62 melanoma, 42%; with LOX IMVI melanoma, 61.6%; with SK-MEL-28 melanoma, 88.9%.
`CCN(CC)CC(=O)Nc1c(C)cc(C(=O)NN)cc1C`: the growth was 103% in the assay on HCT-15 colon; 96.1% in the assay on HT29 colon; 84.9% in the assay on SNB-75 CNS; 97.3% with SNB-19 CNS; 97.5% in the assay with U251 CNS; 101% in the assay on PC-3 prostate. For the same compound, the growth with SK-MEL-5 melanoma is 102%; in the assay on UACC-62 melanoma, 97.6%; with LOX IMVI melanoma, 94.3%; with SK-MEL-28 melanoma, 106%.
Regarding `Oc1ccc(-c2nc3ccccc3s2)cc1CN(Cc1ccccn1)Cc1ccccn1`, the growth is 15.2% with HCT-15 colon; 25.7% in the assay with HT29 colon; 38.7% in the assay with SNB-75 CNS; 20.5% in the assay on SNB-19 CNS; 8.51% (active) in the assay with U251 CNS; 30.3% in the assay with PC-3 prostate. The growth in the assay on SK-MEL-5 melanoma is -67.4% (active); with UACC-62 melanoma it was 8.93% (active); in the assay with LOX IMVI melanoma it was 2.31% (active); with SK-MEL-28 melanoma it was 33.1%.
With `O=[N+]([O-])c1ccc(N=Nc2c(NNc3ccc([N+](=O)[O-])cn3)cc(S(=O)(=O)O)c3ccccc23)nc1`, the growth was 68.7% in the assay on HCT-15 colon; 40.8% with HT29 colon; 91.9% in the assay with SNB-75 CNS; 95.6% in the assay with SNB-19 CNS; 68.7% in the assay on U251 CNS; 67.7% with PC-3 prostate. Further, the growth in the assay on SK-MEL-5 melanoma was 92%; in the assay on UACC-62 melanoma it was 86.4%; in the assay on LOX IMVI melanoma it was 57.9%; in the assay on SK-MEL-28 melanoma, 104%.
On to `COc1ccc(C(=O)O)cc1.[Ag]`, for which the growth in the assay with HCT-15 colon is 102%; in the assay on HT29 colon, 103%; in the assay with SNB-75 CNS, 110%; with SNB-19 CNS, 106%; with U251 CNS it was 103%; in the assay on PC-3 prostate, 77.1%. Also, the growth with SK-MEL-5 melanoma is 46.5%; with UACC-62 melanoma it was 108%; in the assay on LOX IMVI melanoma, 88.7%; in the assay with SK-MEL-28 melanoma it was 110%.
As for `COC(=O)C(Br)(C(=O)OC)C(Br)C(Br)C(Br)c1ccccc1` (stereo not given), the growth was -37.8% (active) in the assay with HCT-15 colon; 32.3% in the assay on HT29 colon; 92.4% in the assay with SNB-75 CNS; 98.6% in the assay with SNB-19 CNS; 81.5% in the assay with U251 CNS; 93.3% with PC-3 prostate. In addition, the growth with SK-MEL-5 melanoma was 98.4%; in the assay with UACC-62 melanoma, 60.2%; in the assay with LOX IMVI melanoma it was 9.1% (active); in the assay with SK-MEL-28 melanoma, 108%.
For the compound `C=C(C)[C@@H]1CC[C@]2(C(=O)NC(COC(=O)C(Cl)Cl)(COC(=O)C(Cl)Cl)COC(=O)C(Cl)Cl)CC[C@]3(C)[C@H](CC[C@@H]4[C@@]5(C)CC[C@H](OC(C)=O)C(C)(C)[C@@H]5CC[C@]43C)[C@@H]12`, the growth was 27.9% in the assay with HCT-15 colon; 4.68% (active) with HT29 colon; 81.2% in the assay on SNB-75 CNS; 70.6% in the assay with SNB-19 CNS; 23.4% with U251 CNS; 11.1% in the assay with PC-3 prostate. Also, the growth in the assay with SK-MEL-5 melanoma was 62.1%; in the assay with UACC-62 melanoma, 81%; in the assay with LOX IMVI melanoma, 32.4%; with SK-MEL-28 melanoma, 86.9%.
Turning to `O=C(Nc1ccc(Br)cc1)c1ccc(Cl)c(Cl)c1`, the growth in the assay with HCT-15 colon was 32.3%; with HT29 colon it was 40.1%; with SNB-75 CNS, 38.6%; with SNB-19 CNS, 35%; with U251 CNS, 32.4%; with PC-3 prostate, -22% (active). For the same compound, the growth in the assay with SK-MEL-5 melanoma was 49.4%; with UACC-62 melanoma it was 43.6%; with LOX IMVI melanoma, 33.3%; in the assay with SK-MEL-28 melanoma, 73%.
